Screening results as filed in PubChem BioAssay.
LmPK inh – blocks Leishmania mexicana pyruvate kinase activity; Potency, µM (series often up to 57.5 µM), actives largely listed as inhibitors; purified LmPK, Kinase-Glo ATP luminescence, 1 h; Q27686; 290,000 compounds, 0.37% hits
Target sequence (Q27686 whole entry, looked up): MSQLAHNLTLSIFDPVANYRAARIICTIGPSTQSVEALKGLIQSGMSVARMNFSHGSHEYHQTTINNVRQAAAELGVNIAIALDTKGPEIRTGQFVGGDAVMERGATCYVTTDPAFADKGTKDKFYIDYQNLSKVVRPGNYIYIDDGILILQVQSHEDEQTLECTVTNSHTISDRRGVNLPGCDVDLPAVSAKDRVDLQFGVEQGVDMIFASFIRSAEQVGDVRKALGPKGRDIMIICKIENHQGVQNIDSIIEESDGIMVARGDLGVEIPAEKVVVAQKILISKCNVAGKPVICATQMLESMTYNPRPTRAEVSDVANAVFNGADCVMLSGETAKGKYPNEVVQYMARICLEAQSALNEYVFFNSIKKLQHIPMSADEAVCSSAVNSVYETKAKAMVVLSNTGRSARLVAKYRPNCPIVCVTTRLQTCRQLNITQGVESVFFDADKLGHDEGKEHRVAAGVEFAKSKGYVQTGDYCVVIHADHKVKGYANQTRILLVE
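Purified LmPK (0.1 nM) with 0.5 mM PEP and 0.1 mM ADP in imidazole buffer pH 7.2 with MgCl2/KCl, 1 h at room temperature. ATP formed was read by luciferase luminescence and normalized to no-enzyme and uninhibited controls.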
Cycloheximide cs – counter-screen for Shiga toxin inhibitors: cycloheximide protein synthesis inhibition; cell reporter, cycloheximide protein synthesis inhibition counterscreen; max response, %; 300,000 compounds, 12% hits; AID 2314; in the data active = max response mostly above about 13%, no sharp cut-off; inactive = mostly below about 14%; also: read at 38.3 µM for the half of the compounds with a filed dose
Pf growth 48h – P. falciparum growth inhibition at 48 hours (one generation) | P. falciparum luciferase growth in erythrocytes, 48 h | Potency, µM (titrated, usually from 28.7 µM), most hits filed as inhibitors | 310,000 compounds, 5.9% hits | AID 504832
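First compound was added to culture medium, then infected red cells at 0.1% parasitemia and 2% hematocrit (final). After incubation at 37 C under 5% CO2, luciferase detection reagent was dispensed and light output recorded.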
Shiga toxin inh – inhibitors of Shiga toxin in Vero cells. inhibition, % at 38.7 µM. Vero cells, Shiga toxin protein synthesis inhibition reporter. 290,000 compounds, 9.2% hits; in the data active = inhibition mostly above about 28%, no sharp cut-off; inactive = mostly below about 43%
Pf growth 96h – P. falciparum growth inhibition at 96 hours. Potency, µM (titrated, usually from 28.7 µM), usual class: inhibitors. 320,000 compounds, 6.9% hits. P. falciparum luciferase reporter growth, 96 h
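Erythrocytes infected with luciferase-expressing P. falciparum were dispensed at 2% hematocrit and 0.05% parasitemia (final), then incubated with compounds 96 hours at 37 C in 5% CO2. Luminescence after detection reagent addition reported growth.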
Large screens that a line does not name were inactive. Only some compounds are listed: those with a hit (about 22% of all), similar ones and a draw of the others. Unless noted, calls follow the shape of the dose curve; as a rule, active = well fitted inhibition curve with a large enough effect; inconclusive = small, poorly fitted or top-dose-only effect, or another doubt; inactive = no such curve, though single readings can be large or run the other way.

O=C(NC(=S)Nc1cccnc1Cl)c1ccc(F)cc1	Cycloheximide cs 49, Shiga toxin inh 83
CC(C)CC(C(=O)NC1CCCCC1)N(Cc1ccccc1)C(=O)c1snc(C(N)=O)c1N (configuration not stated)	Pf growth 48h inconclusive, Pf growth 96h inconclusive
CCCCc1ccc(N/C(N)=N/c2nc(C)cc(C)n2)cc1	Pf growth 48h inconclusive, Pf growth 96h 4.1µM
CC(NC(=O)CCC(=O)c1ccc(F)cc1)C1CC2CCC1C2 (configuration not stated)	none
CCOc1cc(C2NN=C(c3ccccc3)S2)ccc1OCc1ccc(F)cc1 (configuration not stated)	Cycloheximide cs 43, Shiga toxin inh 112 (no result: Pf growth 96h)
O=C(O)c1cc(-c2ccccc2)nc(-c2ccccc2)c1	Pf growth 96h inconclusive (no result: LmPK inh, Cycloheximide cs, Shiga toxin inh)
O=C1C2C3C=CC(C3)C2C(=O)N1c1ccc2c(c1)OCO2 (configuration not stated)	none
CCCCN(C(=O)c1cccc(S(=O)(=O)N(C)c2ccc(C)cc2)c1)c1c(N)n(CCCC)c(=O)[nH]c1=O	Pf growth 48h 0.37µM, Pf growth 96h inconclusive (no result: LmPK inh, Cycloheximide cs, Shiga toxin inh)
O=C(Nc1ccc2ccccc2n1)c1ccccc1	Cycloheximide cs 49.2, Shiga toxin inh 66.4
O=C1c2cccc3c(N4CCCCC4)ccc(c23)C(=O)N1CCO	Cycloheximide cs 42.3, Pf growth 96h inconclusive
Cc1cccc(-n2ccnc2CN2CCN(C3CCCC3)C(CCO)C2)c1 (configuration not stated)	Pf growth 96h 6.57µM
O=C(Cn1ccsc1=NC(=O)C(F)(F)F)c1ccccc1	Cycloheximide cs 30
CCOC(=O)c1sc(NC(=O)c2ccc(Cl)s2)cc1C	Cycloheximide cs 39, Pf growth 48h inconclusive, Shiga toxin inh 56, Pf growth 96h inconclusive
CCCC(NC(=O)c1c(C)noc1C)C12CC3CC(CC(C3)C1)C2 (configuration not stated)	Pf growth 48h inconclusive
O=C(/C=C/c1ccccc1)NCCSCc1ccccc1Cl	Cycloheximide cs 11.2, Pf growth 48h inconclusive, Pf growth 96h inconclusive
CC(C)c1cc(N2CCC(=O)NC2=O)cc(C(=O)O)c1O	none
CC(C)NC(=O)c1onc(CSc2ccc(Cl)cc2)c1C(=O)O	none
O=C(CCSc1ccccc1)NC1CCCC1	Cycloheximide cs 28
CCN(CC)C(=O)Cn1cc(C(=O)C(=O)Nc2ccc3c(c2)OCCO3)c2ccccc21	Cycloheximide cs 48, Shiga toxin inh 103
CCOC(=O)c1ccc(N2C(=O)C(CC(N)=O)N(CCc3ccc(OC)c(OC)c3)C2=S)cc1 (configuration not stated)	Pf growth 48h 15µM
CCOC(=O)/C=C1\SCC(=O)N1CC(=O)Nc1cccc(F)c1	none
CCC(=O)Oc1ccc(C(=O)Nc2ccc3c(c2)C(=O)N(C2CCCCC2)C3=O)cc1	Pf growth 96h 10µM (no result: Pf growth 48h)
CCc1cccc(CN2CCC(CNC(=O)Nc3ccc(Cl)cc3)CC2)c1	Pf growth 48h 4.65µM, Pf growth 96h inconclusive
O=C(CC1CCCCC1)NCc1ccccn1	Pf growth 96h inconclusive
CN1CCN(/N=C/c2ccc(Br)cc2)CC1	Cycloheximide cs 47
Cc1ccc(CNC(=O)Cc2noc3ccccc23)cc1	Cycloheximide cs 32.7, Shiga toxin inh 51.0
CC12CC3CC(C)(C1)CC(C(=O)N1CCN(C(=O)c4ccco4)CC1)(C3)C2	none
CC(NC(=O)c1cccc(S(=O)(=O)N2CCN(C)CC2)c1)c1ccc(Cl)cc1Cl (configuration not stated)	Pf growth 48h inconclusive (no result: LmPK inh, Cycloheximide cs, Shiga toxin inh)
COc1ccc(/C=N/N2CCOCC2)cc1COc1ccc(Cl)cc1	none
CCCCc1ccc(NC(=O)C(=O)NCCN2CCN(C(=O)c3ccc([N+](=O)[O-])cc3)CC2)cc1	none
Cc1ccc(-c2nnn(CC(=O)N(c3ccc(F)cc3)C(C(=O)NC3CCCC3)c3ccncc3)n2)o1 (configuration not stated)	Pf growth 96h inconclusive
COc1ccccc1N1CCN(S(=O)(=O)c2ccc3c(c2)n(C)c(=O)n3C)CC1	none
Cc1ccc(NC(=O)c2cc(C)no2)cc1	Cycloheximide cs 59.4, Shiga toxin inh 79.5
Brc1ccc2[nH]c3nc(SCCN4CCOCC4)nnc3c2c1	none
Nc1nonc1-c1noc(COc2ccccc2Cl)n1	Cycloheximide cs 22.7, Shiga toxin inh 82.8, Pf growth 96h inconclusive
c1ccc(OCc2ccc(CCCN3CCOCC3)cc2)cc1	Cycloheximide cs 26.0, Shiga toxin inh 28.4
COc1ccc2nc(NC(=O)c3ccccc3F)sc2c1	Cycloheximide cs 27.0, Shiga toxin inh 55.7, Pf growth 96h inconclusive
Cc1ccc(S(=O)(=O)c2ccc(Cl)cc2)cc1S(N)(=O)=O	Pf growth 96h inconclusive
COc1cccc2c1C(=O)O/C2=C/c1ccc2c(c1)OCO2	Cycloheximide cs 43.1, Shiga toxin inh 71.2 (no result: Pf growth 48h)
O=C(CCCN1C(=O)c2ccccc2C1=O)NCc1ccc(F)cc1	none
COc1cccc(Oc2c(C)oc3c(CN4CCCCC4)c(O)ccc3c2=O)c1	none
CCC1C(=O)C[C@H]2CCN3C(=O)CCCC1C23 (some centres not stated)	none (no result: LmPK inh, Pf growth 48h, Pf growth 96h)
COc1ccc(C2=NN(C(C#N)c3ccc(OC)cc3)C(c3ccccc3)C2)cc1 (configuration not stated)	Cycloheximide cs 32.8, Shiga toxin inh 82.7
COCC(C)NC(=O)CSc1nc2ccccc2n1CCc1ccccc1 (configuration not stated)	Pf growth 96h 10µM
CC(C)(C)c1ccc(OCCC(=O)OCC(=O)Nc2ccc(N3CCOCC3)cc2)cc1	none (no result: LmPK inh, Cycloheximide cs, Shiga toxin inh)
N#Cc1ccccc1Cn1cc(/C=N/Nc2ccc([N+](=O)[O-])cn2)c2ccccc21	Pf growth 48h inconclusive, Pf growth 96h 5.22µM
CCNc1nc(NCC)n2c(SCC(=O)Nc3cccc(Cl)c3)nnc2n1	Pf growth 48h 12µM, Pf growth 96h 5.2µM (no result: LmPK inh, Cycloheximide cs, Shiga toxin inh)
COc1ccc(CN(Cc2cc3ccc(C)cc3[nH]c2=O)Cc2nnnn2C2CCCC2)cc1	Pf growth 48h inconclusive, Pf growth 96h inconclusive
CC1CCC(C(C)C)C(OC(=O)C[n+]2cc(-c3ccc(Cl)cc3)n3c2CCC3)C1 (configuration not stated)	Pf growth 48h inconclusive, Pf growth 96h inconclusive
Cc1c(NC(=O)c2cc(-n3cnnc3)ccc2Cl)cccc1-c1nc2ccccc2s1	Cycloheximide cs 23.1, Shiga toxin inh 36.9
CCN(Cc1nc(-c2ccc(OC)c(OC)c2)no1)C(=O)c1ccc2c(c1)OCO2	Pf growth 96h inconclusive
CC(C)(C)c1ccc(OCC(=O)N/N=C/c2ccc(N3CCOCC3)cc2)cc1	Pf growth 96h inconclusive
COc1cccc(C(=O)N2CCOCC2)c1	Pf growth 96h inconclusive
Cc1ccc(CN2CC(C(=O)N3CCN(S(=O)(=O)c4cccc(F)c4)CC3)CC2=O)cc1 (configuration not stated)	Pf growth 48h inconclusive (no result: LmPK inh, Cycloheximide cs, Shiga toxin inh)
COc1ccc(CCN2C(=O)C3C4C=CC(C4)C3C2=O)cc1OC (configuration not stated)	none (no result: Pf growth 96h)
Cc1cc(C(=O)N/N=C/c2c3ccccc3cc3ccccc23)n[nH]1	none
